Measurements as given in PubChem BioAssay (NCI).
This is part of a sample that, as a whole, favours compounds with a hit. Of some 83,000 tested, about 20% had one in any assay.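 Compound tested at a single concentration for 48 hours in 96-well plates; a percent growth value below 10 was scored as active.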 Unmarked numbers belong to inactive results. Active and inactive are the calls of the source.

What was measured:
Experiment in all cases: NCI-60 one-dose screen, 48 h (100 = growth as untreated, 0 = no growth, -100 = all killed)
Conditions in all cases: 10 µM unless noted
HCT-15 colon = system: HCT-15 colon
HT29 colon = system: HT29 colon
SNB-75 CNS = system: SNB-75 CNS
SNB-19 CNS = system: SNB-19 CNS
PC-3 prostate = system: PC-3 prostate
SK-MEL-5 melanoma = system: SK-MEL-5 melanoma
UACC-62 melanoma = system: UACC-62 melanoma
LOX IMVI melanoma = system: LOX IMVI melanoma
SK-MEL-28 melanoma = system: SK-MEL-28 melanoma
SK-MEL-2 melanoma = system: SK-MEL-2 melanoma
SN12C renal = system: SN12C renal
UO-31 renal = system: UO-31 renal
TK-10 renal = system: TK-10 renal
ACHN renal = system: ACHN renal
CAKI-1 renal = system: CAKI-1 renal
A498 renal = system: A498 renal
CCRF-CEM leukemia = system: CCRF-CEM leukemia
MOLT-4 leukemia = system: MOLT-4 leukemia
EKVX NSCLC = system: EKVX NSCLC

## COc1cccc2c1C(=O)c1c(O)c3c(c(O)c1C2=O)C[C@@](O)(/C(C)=N/NC(=O)c1ccc(Cl)cc1)C[C@@H]3OC1CC(N)C(O)C(C)O1 (stereo not given in full)
HCT-15 colon
  growth: 16.4%
HT29 colon
  growth: -42.6% (active)
SNB-75 CNS
  growth: -84.3% (active)
SNB-19 CNS
  growth: 5.54% (active)
PC-3 prostate
  growth: -36.5% (active)
SK-MEL-5 melanoma
  growth: -45.2% (active)
UACC-62 melanoma
  growth: -72.8% (active)
LOX IMVI melanoma
  growth: -44.6% (active)
SK-MEL-28 melanoma
  growth: -32.3% (active)
SK-MEL-2 melanoma
  growth: -81.1% (active)
SN12C renal
  growth: 5.79% (active)
UO-31 renal
  growth: -40.4% (active)
TK-10 renal
  growth: -23.2% (active)
ACHN renal
  growth: -36.3% (active)
CAKI-1 renal
  growth: -53.2% (active)
A498 renal
  growth: -88.4% (active)
CCRF-CEM leukemia
  growth: -10.8% (active)
MOLT-4 leukemia
  growth: -31.3% (active)

## C[C@@]1(N2C(=O)OC[C@@H]2c2ccccc2)C(=O)N([C@H](CC(=O)N2CCC(N3CCCCC3)CC2)C(=O)NCc2cccc(C(F)(F)F)c2)[C@@H]1/C=C/c1ccccc1
HCT-15 colon
  growth: 19%
HT29 colon
  growth: -3.04% (active)
SNB-75 CNS
  growth: 66.3%
SNB-19 CNS
  growth: 74.1%
PC-3 prostate
  growth: 52.8%
SK-MEL-5 melanoma
  growth: -93% (active)
UACC-62 melanoma
  growth: 24.6%
LOX IMVI melanoma
  growth: -50.1% (active)
SK-MEL-28 melanoma
  growth: -45.2% (active)
SK-MEL-2 melanoma
  growth: 64.8%
EKVX NSCLC
  growth: 71.7%
SN12C renal
  growth: 74.3%
UO-31 renal
  growth: 57.8%
TK-10 renal
  growth: 79.1%
ACHN renal
  growth: 75.2%
CAKI-1 renal
  growth: 82.8%
A498 renal
  growth: 52.3%
CCRF-CEM leukemia
  growth: 42.6%
MOLT-4 leukemia
  growth: 10.7%

## O=S(=O)(Nc1ccc(Cl)cc1Cl)c1ccc(-c2cnc(C3CC3)o2)cc1
HCT-15 colon
  growth: 24.3%
HT29 colon
  growth: 1.27% (active)
SNB-75 CNS
  growth: 5.51% (active)
SNB-19 CNS
  growth: 43.6%
PC-3 prostate
  growth: 28.1%
SK-MEL-5 melanoma
  growth: 8.59% (active)
UACC-62 melanoma
  growth: 35.3%
LOX IMVI melanoma
  growth: 43.3%
SK-MEL-28 melanoma
  growth: 55.3%
SK-MEL-2 melanoma
  growth: 33.3%
EKVX NSCLC
  growth: 38.1%
SN12C renal
  growth: 51.4%
UO-31 renal
  growth: 53.7%
TK-10 renal
  growth: 48.4%
ACHN renal
  growth: 53.6%
A498 renal
  growth: -21% (active)
CCRF-CEM leukemia
  growth: 18.6%
MOLT-4 leukemia
  growth: 24.3%

## Cc1csc2ccc(Cl)cc12
HCT-15 colon
  growth: 95.6%
HT29 colon
  growth: 102%
SNB-75 CNS
  growth: 69.7%
SNB-19 CNS
  growth: 99.2%
PC-3 prostate
  growth: 96.8%
SK-MEL-5 melanoma
  growth: 107%
UACC-62 melanoma
  growth: 96.2%
LOX IMVI melanoma
  growth: 103%
SK-MEL-28 melanoma
  growth: 104%
SK-MEL-2 melanoma
  growth: 99.7%
SN12C renal
  growth: 93.1%
UO-31 renal
  growth: 81.6%
TK-10 renal
  growth: 99.4%
ACHN renal
  growth: 95.5%
CAKI-1 renal
  growth: 96.9%
A498 renal
  growth: 119%
CCRF-CEM leukemia
  growth: 108%
MOLT-4 leukemia
  growth: 112%

## O=C1Nc2ccc(Br)cc2C12CC(c1ccccc1)=NN2 (stereo not given)
HCT-15 colon
  growth: 32.7%
HT29 colon
  growth: 12.1%
SNB-75 CNS
  growth: 28.1%
SNB-19 CNS
  growth: 69.1%
PC-3 prostate
  growth: 29.4%
SK-MEL-5 melanoma
  growth: 23.9%
UACC-62 melanoma
  growth: 48.2%
LOX IMVI melanoma
  growth: 51.9%
SK-MEL-28 melanoma
  growth: 56.2%
SK-MEL-2 melanoma
  growth: 74.9%
SN12C renal
  growth: 61.7%
UO-31 renal
  growth: 48.4%
TK-10 renal
  growth: 77.8%
ACHN renal
  growth: 49.1%
CAKI-1 renal
  growth: 51.5%
A498 renal
  growth: 46.4%
CCRF-CEM leukemia
  growth: 32.3%
MOLT-4 leukemia
  growth: 36.3%

## COc1c(Cl)cc(Cl)cc1Cl
HCT-15 colon
  growth: 116%
HT29 colon
  growth: 108%
SNB-75 CNS
  growth: 116%
SNB-19 CNS
  growth: 103%
PC-3 prostate
  growth: 111%
SK-MEL-5 melanoma
  growth: 109%
UACC-62 melanoma
  growth: 100%
LOX IMVI melanoma
  growth: 107%
SK-MEL-28 melanoma
  growth: 127%
SK-MEL-2 melanoma
  growth: 117%
SN12C renal
  growth: 100%
UO-31 renal
  growth: 88.4%
TK-10 renal
  growth: 109%
ACHN renal
  growth: 112%
CAKI-1 renal
  growth: 126%
A498 renal
  growth: 96.5%
CCRF-CEM leukemia
  growth: 110%
MOLT-4 leukemia
  growth: 91.4%

## CC[C@H](Nc1cc(C)nc(N)n1)c1nc2cccc(NCc3ccc(C(=O)NO)cc3)c2c(=O)n1-c1ccccc1
HCT-15 colon
  growth: 92.5%
HT29 colon
  growth: 10.2%
SNB-75 CNS
  growth: 15.7%
SNB-19 CNS
  growth: -40.3% (active)
PC-3 prostate
  growth: 12.4%
SK-MEL-5 melanoma
  growth: 30%
UACC-62 melanoma
  growth: 9.65% (active)
LOX IMVI melanoma
  growth: -57.9% (active)
SK-MEL-28 melanoma
  growth: 5.53% (active)
SK-MEL-2 melanoma
  growth: 33.1%
EKVX NSCLC
  growth: 64.3%
SN12C renal
  growth: 29%
UO-31 renal
  growth: 80.1%
TK-10 renal
  growth: 32.1%
ACHN renal
  growth: 79.9%
A498 renal
  growth: -3.63% (active)
CCRF-CEM leukemia
  growth: -11% (active)
MOLT-4 leukemia
  growth: -9.86% (active)

## COc1ccc(-c2nn(-c3ccccc3)cc2/C=C2\SC(=O)NC2=O)cc1
HCT-15 colon
  growth: 89.4%
HT29 colon
  growth: 114%
SNB-75 CNS
  growth: 66.3%
SNB-19 CNS
  growth: 89.2%
PC-3 prostate
  growth: 99.6%
SK-MEL-5 melanoma
  growth: 83.1%
UACC-62 melanoma
  growth: 89.2%
LOX IMVI melanoma
  growth: 59%
SK-MEL-28 melanoma
  growth: 112%
SK-MEL-2 melanoma
  growth: 100%
EKVX NSCLC
  growth: 85.2%
SN12C renal
  growth: 90.8%
UO-31 renal
  growth: 80%
TK-10 renal
  growth: 99.7%
ACHN renal
  growth: 96%
CAKI-1 renal
  growth: 83.2%
A498 renal
  growth: 72%
CCRF-CEM leukemia
  growth: 91.9%
MOLT-4 leukemia
  growth: 96.4%

## O=C(N/N=C/c1ccc(O)cc1O)c1cccnc1
HCT-15 colon
  growth: 30.7%
HT29 colon
  growth: 46.1%
SNB-75 CNS
  growth: 37.7%
SNB-19 CNS
  growth: 70.5%
PC-3 prostate
  growth: 53.2%
SK-MEL-5 melanoma
  growth: 39.3%
UACC-62 melanoma
  growth: 34.2%
LOX IMVI melanoma
  growth: 21.8%
SK-MEL-28 melanoma
  growth: 50.4%
SK-MEL-2 melanoma
  growth: 55.6%
SN12C renal
  growth: 57.2%
UO-31 renal
  growth: 22.2%
TK-10 renal
  growth: 39.4%
ACHN renal
  growth: 30.1%
CAKI-1 renal
  growth: 13.4%
A498 renal
  growth: 92%
CCRF-CEM leukemia
  growth: 5.78% (active)
MOLT-4 leukemia
  growth: 3.3% (active)

## COc1ccc(/C=N\NC(=O)c2ccncc2)cc1O
HCT-15 colon
  growth: 107%
HT29 colon
  growth: 112%
SNB-75 CNS
  growth: 74.8%
SNB-19 CNS
  growth: 95.1%
PC-3 prostate
  growth: 106%
SK-MEL-5 melanoma
  growth: 92.5%
UACC-62 melanoma
  growth: 99.8%
LOX IMVI melanoma
  growth: 97.2%
SK-MEL-28 melanoma
  growth: 104%
SK-MEL-2 melanoma
  growth: 90.8%
SN12C renal
  growth: 96.7%
UO-31 renal
  growth: 77.8%
TK-10 renal
  growth: 102%
ACHN renal
  growth: 102%
CAKI-1 renal
  growth: 90.4%
A498 renal
  growth: 108%
CCRF-CEM leukemia
  growth: 99.3%
MOLT-4 leukemia
  growth: 95.6%

## Nc1cc2nc3ccccc3sc-2cc1=O
HCT-15 colon
  growth: 55.2%
HT29 colon
  growth: 94.1%
SNB-75 CNS
  growth: 109%
SNB-19 CNS
  growth: 91.7%
PC-3 prostate
  growth: 50.8%
SK-MEL-5 melanoma
  growth: 31.3%
UACC-62 melanoma
  growth: 17.2%
LOX IMVI melanoma
  growth: 11%
SK-MEL-28 melanoma
  growth: 46.5%
SK-MEL-2 melanoma
  growth: 89.4%
SN12C renal
  growth: 60.7%
UO-31 renal
  growth: 42.8%
TK-10 renal
  growth: 137%
ACHN renal
  growth: 65.5%
CAKI-1 renal
  growth: 56.3%
A498 renal
  growth: 106%
CCRF-CEM leukemia
  growth: 18.4%
MOLT-4 leukemia
  growth: 61.4%
